Where “and” joins values, the source holds several entries; their conditions need not be identical. Equal values may be shown once. Read-outs that look alike come from different tables or passages of the source.
Assays:
[1] = test system: PIKFYVE; details: concentration: 1 μM, replicates: in singlicate, n = 1
[2] = test system: PIM1; details: concentration: 1 μM, replicates: in singlicate; n = 1
[3] = test system: PIM2; details: concentration: 1 μM, replicates: in singlicate; n = 1
[4] = test system: PIM3; details: concentration: 1 μM, replicates: in singlicate; n = 1
[5] = test system: PIP5K1A; details: concentration: 1 μM, replicates: in singlicate, n = 1
[6] = test system: PIP5K1C; details: concentration: 1 μM, replicates: in singlicate, n = 1
[7] = test system: PIP5K2B; details: concentration: 1 μM, replicates: in singlicate, n = 1
[8] = test system: T1, PIP5K2C; details: concentration: 1 μM, replicates: in singlicate, n = 1
T1 construct: gene PIP4K2C

[9] = test system: T2, PKAC-alpha; details: concentration: 1 μM, replicates: in singlicate, n = 1
T2 construct: gene PRKACA

[10] = test system: T3, PKAC-beta; details: concentration: 1 μM, replicates: in singlicate, n = 1
T3 construct: gene PRKACB

[11] = test system: PKMYT1; details: concentration: 1 μM, replicates: in singlicate, n = 1
[12] = test system: PKN1; details: concentration: 1 μM, replicates: in singlicate, n = 1
[13] = test system: PKN2; details: concentration: 1 μM, replicates: in singlicate, n = 1
[14] = test system: PLK1; details: concentration: 1 μM, replicates: in singlicate, n = 1
[15] = test system: PLK2; details: concentration: 1 μM, replicates: in singlicate, n = 1
[16] = test system: PLK3; details: concentration: 1 μM, replicates: in singlicate; n = 1
[17] = test system: PLK4; details: concentration: 1 μM, replicates: in singlicate, n = 1
[18] = test system: PRKCD; details: concentration: 1 μM, replicates: in singlicate, n = 1
[19] = test system: PRKCE; details: concentration: 1 μM, replicates: in singlicate, n = 1
[20] = test system: PRKCH; details: concentration: 1 μM, replicates: in singlicate, n = 1
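Also: KINOMEscan kinase panel screen.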

CCc1nc(-c2cccc(C)c2)c(-c2ccnc(NCc3ccccc3)c2)s1
%Inh [1]: 0% | %Inh [2]: 21% | %Inh [3]: 0% | %Inh [4]: 25% | %Inh [5]: 0% | %Inh [6]: 14% | %Inh [7]: 38% | %Inh [8]: 0% | %Inh [9]: 0% | %Inh [10]: 0% | %Inh [11]: 5% | %Inh [12]: 14% | %Inh [13]: 0% | %Inh [14]: 0% | %Inh [15]: 7% | %Inh [16]: 6% | %Inh [17]: 0% | %Inh [18]: 16% | %Inh [19]: 0% | %Inh [20]: 0%

COC(=O)Nc1nc2cc(Oc3ccc(NC(=O)Nc4cc(F)ccc4F)cc3)ccc2[nH]1.Cl [GW701424]
%Inh [1]: 31% | %Inh [2]: 13% | %Inh [3]: 0% | %Inh [4]: 2% | %Inh [5]: 41% | %Inh [6]: 9% | %Inh [7]: 14% | %Inh [8]: 40% | %Inh [9]: 0% | %Inh [10]: 0% | %Inh [11]: 0% | %Inh [12]: 0% | %Inh [13]: 0% | %Inh [14]: 0% | %Inh [15]: 0% | %Inh [16]: 0% | %Inh [17]: 0% | %Inh [18]: 0% | %Inh [19]: 12% | %Inh [20]: 5%

Nc1nccc(-c2c(-c3ccc(F)cc3)ncn2C2CCN(CC(F)(F)F)CC2)n1 [SB-236560]
%Inh [1]: 59% | %Inh [2]: 0% | %Inh [3]: 0% | %Inh [4]: 0% | %Inh [5]: 47% | %Inh [6]: 7% | %Inh [7]: 0% | %Inh [8]: 60% | %Inh [9]: 0% | %Inh [10]: 11% | %Inh [11]: 20% | %Inh [12]: 0% | %Inh [13]: 0% | %Inh [14]: 0% | %Inh [15]: 0% | %Inh [16]: 0% | %Inh [17]: 17% | %Inh [18]: 0% | %Inh [19]: 19% | %Inh [20]: 0%

Cc1nnc(-c2ccc3ncc(-c4ccc(S(C)=O)cc4)n3c2)o1 (stereo not drawn)
%Inh [1]: 0% | %Inh [2]: 0% | %Inh [3]: 2% | %Inh [4]: 0% | %Inh [5]: 2% | %Inh [6]: 0% | %Inh [7]: 39% | %Inh [8]: 0% | %Inh [9]: 2% | %Inh [10]: 8% | %Inh [11]: 3% | %Inh [12]: 0% | %Inh [13]: 0% | %Inh [14]: 0% | %Inh [15]: 11% | %Inh [16]: 12% | %Inh [17]: 0% | %Inh [18]: 14% | %Inh [19]: 0% | %Inh [20]: 0%

Cc1ccc(NC(=O)c2ccnc(N3CCN(C)CC3)c2)cc1-c1ccc(C(=O)NCC2CC2)cc1 [GW775604]
%Inh [1]: 0% | %Inh [2]: 0% | %Inh [3]: 0% | %Inh [4]: 4% | %Inh [5]: 0% | %Inh [6]: 0% | %Inh [7]: 0% | %Inh [8]: 0% | %Inh [9]: 0% | %Inh [10]: 0% | %Inh [11]: 9% | %Inh [12]: 0% | %Inh [13]: 0% | %Inh [14]: 6% | %Inh [15]: 7% | %Inh [16]: 5% | %Inh [17]: 0% | %Inh [18]: 0% | %Inh [19]: 0% | %Inh [20]: 0%

Fc1ccc(-c2ncn(CCCN3CCOCC3)c2-c2ccccn2)cc1 [SB-211742]
%Inh [1]: 9% | %Inh [2]: 0% | %Inh [3]: 8% | %Inh [4]: 0% | %Inh [5]: 22% | %Inh [6]: 47% | %Inh [7]: 0% | %Inh [8]: 27% | %Inh [9]: 0% | %Inh [10]: 32% | %Inh [11]: 0% | %Inh [12]: 0% | %Inh [13]: 9% | %Inh [14]: 12% | %Inh [15]: 0% | %Inh [16]: 0% | %Inh [17]: 0% | %Inh [18]: 28% | %Inh [19]: 0% | %Inh [20]: 0%

O=C(Nc1cccc(-c2nn3ncccc3c2-c2ccnc(Nc3cccc(C(F)(F)F)c3)n2)c1)c1c(F)cccc1F [GSK299495]
%Inh [1]: 15% | %Inh [2]: 0% | %Inh [3]: 0% | %Inh [4]: 0% | %Inh [5]: 18% | %Inh [6]: 37% | %Inh [7]: 100% | %Inh [8]: 68% | %Inh [9]: 12% | %Inh [10]: 6% | %Inh [11]: 9% | %Inh [12]: 0% | %Inh [13]: 0% | %Inh [14]: 0% | %Inh [15]: 0% | %Inh [16]: 2% | %Inh [17]: 0% | %Inh [18]: 0% | %Inh [19]: 14% | %Inh [20]: 16%

NS(=O)(=O)c1cccc(-c2ccc3ncc(N4CCOCC4)nc3c2)c1 [GSK1535721]
%Inh [1]: 11% | %Inh [2]: 14% | %Inh [3]: 0% | %Inh [4]: 0% | %Inh [5]: 0% | %Inh [6]: 48% | %Inh [7]: 11% | %Inh [8]: 75% | %Inh [9]: 0% | %Inh [10]: 0% | %Inh [11]: 1% | %Inh [12]: 0% | %Inh [13]: 0% | %Inh [14]: 0% | %Inh [15]: 0% | %Inh [16]: 5% | %Inh [17]: 15% | %Inh [18]: 4% | %Inh [19]: 1% | %Inh [20]: 8%

Cc1c2ccc(N(C)c3ccnc(Nc4cccc(S(N)(=O)=O)c4)n3)cc2nn1Cc1ccccc1.Cl.Cl [GW787226]
%Inh [1]: 0% | %Inh [2]: 0% | %Inh [3]: 0% | %Inh [4]: 0% | %Inh [5]: 0% | %Inh [6]: 0% | %Inh [7]: 0% | %Inh [8]: 0% | %Inh [9]: 17% | %Inh [10]: 4% | %Inh [11]: 0% | %Inh [12]: 0% | %Inh [13]: 0% | %Inh [14]: 0% | %Inh [15]: 0% | %Inh [16]: 15% | %Inh [17]: 50% | %Inh [18]: 0% | %Inh [19]: 0% | %Inh [20]: 0%

O=C1NC(=O)C(N2CCc3ccccc32)=C1c1cccc(Cl)c1 [SB-408010]
%Inh [1]: 4% | %Inh [2]: 16% | %Inh [3]: 9% | %Inh [4]: 6% | %Inh [5]: 0% | %Inh [6]: 39% | %Inh [7]: 0% | %Inh [8]: 0% | %Inh [9]: 11% | %Inh [10]: 14% | %Inh [11]: 20% | %Inh [12]: 0% | %Inh [13]: 3% | %Inh [14]: 27% | %Inh [15]: 0% | %Inh [16]: 4% | %Inh [17]: 25% | %Inh [18]: 0% | %Inh [19]: 19% | %Inh [20]: 13%

CC(C)(CN)c1nc(-c2ccc(Cl)c(O)c2)c(-c2ccncc2)[nH]1.O=C(O)C(F)(F)F [SB-477794]
%Inh ([1]; 1 µM): 31% and 49% | %Inh [2]: 0% | %Inh [3]: 0% | %Inh [4]: 0% | %Inh ([5]; 1 µM): 40% and 61% | %Inh ([6]; 1 µM): 3% and 61% | %Inh ([7]; 1 µM): 0% and 19% | %Inh ([8]; 1 µM): 64% and 49% | %Inh ([9]; 1 µM): 86% and 87% | %Inh ([10]; 1 µM): 56% and 89% | %Inh ([11]; 1 µM): 28% and 26% | %Inh ([12]; 1 µM): 23% and 0% | %Inh ([13]; 1 µM): 0% and 21% | %Inh ([14]; 1 µM): 4% and 1% | %Inh ([15]; 1 µM): 0% and 15% | %Inh [16]: 0% | %Inh ([17]; 1 µM): 5% and 0% | %Inh ([18]; 1 µM): 78% and 87% | %Inh ([19]; 1 µM): 96% and 96.3% | %Inh ([20]; 1 µM): 92.9% and 94.1%

Cn1ccc2ncnc(Oc3ccc(NC(=O)Nc4ccncc4)c(Cl)c3)c21
%Inh [1]: 8% | %Inh [2]: 0% | %Inh [3]: 13% | %Inh [4]: 1% | %Inh [5]: 24% | %Inh [6]: 5% | %Inh [7]: 11% | %Inh [8]: 0% | %Inh [9]: 1% | %Inh [10]: 2% | %Inh [11]: 2% | %Inh [12]: 0% | %Inh [13]: 0% | %Inh [14]: 0% | %Inh [15]: 8% | %Inh [16]: 0% | %Inh [17]: 0% | %Inh [18]: 6% | %Inh [19]: 0% | %Inh [20]: 16%

N#Cc1ccc(-c2cc(-c3c[nH]nc3-c3ccccn3)ccn2)cc1 [GW693028]
%Inh [1]: 0% | %Inh [2]: 0% | %Inh [3]: 0% | %Inh [4]: 0% | %Inh [5]: 7% | %Inh [6]: 71% | %Inh [7]: 23% | %Inh [8]: 7% | %Inh [9]: 0% | %Inh [10]: 0% | %Inh [11]: 1% | %Inh [12]: 0% | %Inh [13]: 0% | %Inh [14]: 0% | %Inh [15]: 0% | %Inh [16]: 0% | %Inh [17]: 0% | %Inh [18]: 0% | %Inh [19]: 16% | %Inh [20]: 18%

O=C(c1ccc(-c2cc(-c3c[nH]nc3-c3ccccn3)ccn2)cc1)N1CCOCC1 [GW812171]
%Inh [1]: 0% | %Inh [2]: 24% | %Inh [3]: 0% | %Inh [4]: 15% | %Inh [5]: 0% | %Inh [6]: 0% | %Inh [7]: 0% | %Inh [8]: 67% | %Inh [9]: 0% | %Inh [10]: 3% | %Inh [11]: 6% | %Inh [12]: 0% | %Inh [13]: 0% | %Inh [14]: 0% | %Inh [15]: 14% | %Inh [16]: 28% | %Inh [17]: 0% | %Inh [18]: 12% | %Inh [19]: 14% | %Inh [20]: 0%

O=C(NOCC1CC1)c1ccc(F)c(F)c1Nc1ccc(I)cc1Cl
%Inh [1]: 40% | %Inh [2]: 0% | %Inh [3]: 0% | %Inh [4]: 0% | %Inh [5]: 0% | %Inh [6]: 3% | %Inh [7]: 0% | %Inh [8]: 0% | %Inh [9]: 0% | %Inh [10]: 0% | %Inh [11]: 0% | %Inh [12]: 0% | %Inh [13]: 0% | %Inh [14]: 0% | %Inh [15]: 8% | %Inh [16]: 0% | %Inh [17]: 0% | %Inh [18]: 3% | %Inh [19]: 28% | %Inh [20]: 0%
